Structures are written as SMILES. Records with an inconclusive call do not appear. Active and inactive are the calls of the source. The calls were made as follows, unless noted: active = hit-call score of the fitted dose curve at least 0.9, where 1 is the maximum; inactive = score below 0.9.

The results in this text go back to PubChem BioAssay (EPA / NIEHS).

Assay [1] in a line: ACEA_ER_80hr: ACEA Biosciences xCELLigence Real-Time Cell Analysis on Estrogen Receptor Agonism for Proliferation (AID 2282667; active = hit-call score of the fitted dose curve at least 0.9, where 1 is the maximum). As to conditions: T47D proliferation, impedance (xCELLigence), 80 h. The method in brief: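 Real-time impedance growth kinetics of human T-47D breast cells read 80 h after dosing, gain-of-signal fitted relative to DMSO. Compounds: 1:4 serial series, top final concentration 100 uM, n = 2.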

Assay [2] in a line: ATG_CRE_CIS: Attagene CIS-FACTORIAL HepG2 Assay for human cAMP Responsive Element (CRE) binding protein 3 (AID 2282926). As to conditions: HepG2 CRE cis-reporter, Attagene multiplexed mRNA; actives raise or lower the signal. The method in brief: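 Multiplexed transcription-unit reporters transfected into HepG2; 24 h dosing; RT-PCR/capillary electrophoresis fluorescence read-out; bidirectional fit vs DMSO.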

Assay [3] has as its target CCAAT/enhancer-binding protein beta (Homo sapiens) (UniProt P17676). The assay is described as follows: ATG_C_EBP_CIS: Attagene CIS-FACTORIAL HepG2 Assay for human CCAAT/Enhancer Binding Protein (C/EBP) beta (AID 2282927). The following applies: HepG2 Attagene cis-factorial transcription factor reporter; actives raise or lower the signal. The method in brief: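 Endogenous transcription factor activity in human liver HepG2 cells is inferred from induction of a CEBPB-linked reporter mRNA. Exposure lasts 24 h; activity is fitted in both directions relative to DMSO.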

Sequence of CCAAT/enhancer-binding protein beta (Homo sapiens) (P17676 whole entry, looked up): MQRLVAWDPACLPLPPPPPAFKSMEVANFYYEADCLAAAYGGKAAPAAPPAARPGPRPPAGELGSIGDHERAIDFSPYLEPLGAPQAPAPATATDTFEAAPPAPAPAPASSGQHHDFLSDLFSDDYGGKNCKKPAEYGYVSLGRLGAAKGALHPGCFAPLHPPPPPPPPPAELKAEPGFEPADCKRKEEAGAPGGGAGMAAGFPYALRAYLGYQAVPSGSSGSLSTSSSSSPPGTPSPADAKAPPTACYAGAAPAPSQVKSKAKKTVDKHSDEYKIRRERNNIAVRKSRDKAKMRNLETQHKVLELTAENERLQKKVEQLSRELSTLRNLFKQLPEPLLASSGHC

`NC(=O)CF`: the outcome in assay [1] was inactive.
On the same count and under the same terms, then `NN=C(N)N`, with “inactive”.
In the case of `CN(C)P(=O)(N(C)C)N(C)C`, the call in assay [1], in assay [2] and in assay [3] was inactive.
With `COP(=S)(OC)Oc1cc(Cl)c(Cl)cc1Cl`, the compound was called inactive in assay [1], in assay [2] and in assay [3].
Take `Cl/C=C/Cl`: the result in assay [1], in assay [2] and in assay [3] was inactive.
With `Nc1cccc2ccccc12`, the result in assay [1], in assay [2] and in assay [3] was inactive.
For `CCCCCCCCCCCCCCCC[n+]1ccccc1`, in assay [1], the AC50 is 0.081 µM (active).
On to `O=C1CCCN1`, for which the compound was classed as inactive in assay [1], in assay [2] and in assay [3].
`P.[In]`: in assay [1], the AC50 is 0.101 µM (active).
Turning to `CCOP(=O)(CN(CCO)CCO)OCC`, the compound was called inactive in assay [1], in assay [2] and in assay [3].
On to `COP(=S)(OC)Oc1cc(Cl)c(Br)cc1Cl`, for which, in assay [1], the call was inactive.
On the same count and under the same terms, for `O=C(O)CCC(F)(C(F)(F)F)C(F)(F)F` the value was “inactive”.
Take `CC(C)(c1ccc(OCC2CO2)cc1)c1ccc(OCC2CO2)cc1` (stereo not given): the compound was called inactive in assay [1]. In addition, the figures for the AC50 in assay [2] and in assay [3] were 36 µM (active) and 51.6 µM (active), respectively.
With `CC(C)OC(=S)S`, the compound was called inactive in assay [1].
Consider `C(=NC1CCCCC1)=NC1CCCCC1`, for which the outcome in assay [1], in assay [2] and in assay [3] was inactive.
Consider `ClC1=C(Cl)[C@]2(Cl)[C@@H]3[C@@H](Cl)[C@@H](Cl)C[C@@H]3[C@@]1(Cl)C2(Cl)Cl`, for which the compound was classed as inactive in assay [1], in assay [2] and in assay [3].
With `O=C(OC1CCCCC1)c1ccccc1C(=O)OC1CCCCC1`, the compound was classed as inactive in assay [1], in assay [2] and in assay [3].
As to `NC(=S)Nc1ccccc1`, the call in assay [1], in assay [2] and in assay [3] was inactive.
In the case of `C[C@H]1CCCC(=O)CCC/C=C/c2cc(O)cc(O)c2C(=O)O1`, the concentration at half-maximal activity (AC50) in assay [1] is 0.00378 µM (active). In addition, the outcome in assay [2] and in assay [3] was inactive.
As to `CC1CCCCC1NC(=O)Nc1ccccc1` (stereo not given), the result in assay [1] was inactive.
Consider `ClC1=C(Cl)[C@]2(Cl)[C@H]3[C@H]([C@H]4C=C[C@H]3C4)[C@@]1(Cl)C2(Cl)Cl`, for which the call in assay [1], in assay [2] and in assay [3] was inactive.
`CN(CCCC(=O)c1cccnc1)N=O`: the compound was classed as inactive in assay [1], in assay [2] and in assay [3].
As for `Cc1cc(=O)[nH]o1`, the compound was called inactive in assay [1], in assay [2] and in assay [3].
Consider `CC(C)=C[C@@H]1[C@@H](C(=O)OCc2coc(Cc3ccccc3)c2)C1(C)C`, for which, in assay [1], the outcome was inactive.
Consider `O=P(O)(O)c1ccccc1`, for which, in assay [1], the outcome was inactive.
For `CCOP(=S)(OCC)Oc1nc(Cl)c(Cl)cc1Cl`, the compound was called inactive in assay [1], in assay [2] and in assay [3].
Turning to `Cc1cc(Cl)ccc1O[C@H](C)C(=O)O`, the outcome in assay [1], in assay [2] and in assay [3] was inactive.
Take `NNC(=S)NN`: the call in assay [1], in assay [2] and in assay [3] was inactive.
`CC1(C)Cc2cccc(O)c2O1`: the result in assay [1], in assay [2] and in assay [3] was inactive.
As for `COc1ccc(C(O)(c2cncnc2)C2CC2)cc1` (stereo not given), the compound was classed as inactive in assay [1].
`N#CCc1ccc(Cl)cc1`: the compound was called inactive in assay [1], in assay [2] and in assay [3].
`Nc1cccc(Cl)c1`: the outcome in assay [1], in assay [2] and in assay [3] was inactive.
As for `CCC(=O)c1ccccc1`, the result in assay [1], in assay [2] and in assay [3] was inactive.
`CCCCC(CC)CO[N+](=O)[O-]` (stereo not given): the compound was called inactive in assay [1], in assay [2] and in assay [3].
For `CCCCP(CCCC)CCCC`, the compound was called inactive in assay [1], in assay [2] and in assay [3].
On to `CCc1ccccc1N`, for which the compound was called inactive in assay [1], in assay [2] and in assay [3].
For the compound `CC(C)C1CCC(Cc2ccc(Cl)cc2)C1(O)Cn1cncn1` (stereo not given), the result in assay [1], in assay [2] and in assay [3] was inactive.
On to `COC(=O)c1sccc1S(=O)(=O)NC(=O)Nc1nc(C)nc(OC)n1`, for which the compound was called inactive in assay [1], in assay [2] and in assay [3].
On to `CC(C)CCCCCCOC(=O)c1ccccc1C(=O)OCCCCCCC(C)C`, for which the outcome in assay [1], in assay [2] and in assay [3] was inactive.
Take `BrCCBr`: the compound was called inactive in assay [1], in assay [2] and in assay [3].
With `OCc1ccco1`, the compound was called inactive in assay [1], in assay [2] and in assay [3].
For the compound `CC(=[OH+])/C=C(/C)[O-].CC(=[OH+])/C=C(/C)[O-].CC(=[OH+])/C=C(/C)[O-].[Fe]`, the compound was classed as inactive in assay [1], in assay [2] and in assay [3].
As to `Fc1ccc(C2(Cn3cncn3)OC2c2ccccc2Cl)cc1` (stereo not given), the compound was classed as inactive in assay [1], in assay [2] and in assay [3].
`COc1cc(OC)nc(NC(=O)NS(=O)(=O)c2ncccc2C(=O)N(C)C)n1`: the compound was classed as inactive in assay [1], in assay [2] and in assay [3].
Regarding `ClCc1ccccn1`, the outcome in assay [1] and in assay [3] was inactive. Moreover, the concentration at half-maximal activity (AC50) in assay [2] was 67.5 µM (active).
Turning to `O=S(=O)(c1ccc(Cl)cc1)c1ccc(Cl)cc1`, the compound was classed as inactive in assay [1], in assay [2] and in assay [3].
On to `CC(=O)C=C(C)C`, for which the AC50 in assay [1] was 10.8 µM (active). The compound was classed as inactive in assay [2] and in assay [3].
With `C[C@@H](Oc1ccc(Cl)cc1Cl)C(=O)O`, the compound was classed as inactive in assay [1], in assay [2] and in assay [3].
On to `ClC(Cl)=C(Cl)C(Cl)=C(Cl)Cl`, for which the call in assay [1] and in assay [3] was inactive. Also, in assay [2], the AC50 is 180 µM (active).
`COC(=O)Cc1ccccc1`: the compound was classed as inactive in assay [1], in assay [2] and in assay [3].
Consider `c1ccc(N=NNc2ccccc2)cc1`, for which the compound was classed as inactive in assay [1], in assay [2] and in assay [3].
Take `C=CC#N`: the call in assay [1], in assay [2] and in assay [3] was inactive.
On to `C=C(C)C#N`, for which the outcome in assay [1], in assay [2] and in assay [3] was inactive.
With `COP(=S)(OC)Oc1ccc(S(=O)(=O)N(C)C)cc1`, the result in assay [1], in assay [2] and in assay [3] was inactive.
For `CCC[CH2][Sn]([CH2]CCC)([CH2]CCC)[O]C(=O)c1ccccc1`, the call in assay [1] and in assay [2] was inactive. The AC50 in assay [3] is 0.0581 µM (active).
In the case of `O=C/C=C/c1ccccc1`, the call in assay [1], in assay [2] and in assay [3] was inactive.
Turning to `CCOC(=O)/C=C(C)/C=C/C[C@@H](C)CCCC(C)C`, the result in assay [1] was inactive. Further, the AC50 in assay [2] was 23.5 µM (active); in assay [3], 179 µM (active).
With `CNC(=O)O/N=C/C(C)(C)S(C)=O` (stereo not given), the call in assay [1], in assay [2] and in assay [3] was inactive.
As to `COP(=O)(OC)OC`, the call in assay [1], in assay [2] and in assay [3] was inactive.

Broadly, the AC50 is the concentration at which the activity in the assay is half-maximal.
